Assay results from PubChem BioAssay (NCI).
About 83,000 compounds went through this panel and 20% of them were active in at least one assay; those are over-represented in the sample as a whole.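 Note: values are percent growth. 100 is the growth of untreated cells, values between 100 and 0 indicate rising inhibition; between -100 and 0 indicates cell death.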 Activity calls are given as the source filed them. Rule for the calls: active = growth percent below 10; inactive = the rest.

Legend:
Test in all cases: NCI-60 one-dose screen, 48 h (100 = growth as untreated, 0 = no growth, -100 = all killed)
HCT-15 colon = system: HCT-15 colon
HT29 colon = system: HT29 colon
SNB-75 CNS = system: SNB-75 CNS
SNB-19 CNS = system: SNB-19 CNS
U251 CNS = system: U251 CNS
PC-3 prostate = system: PC-3 prostate
SK-MEL-5 melanoma = system: SK-MEL-5 melanoma
UACC-62 melanoma = system: UACC-62 melanoma
LOX IMVI melanoma = system: LOX IMVI melanoma
SK-MEL-28 melanoma = system: SK-MEL-28 melanoma

Measured: growth

Cc1ccc2nc(NC(=O)Nc3cccc(Cl)c3)sc2c1
inactive: HCT-15 colon; 10 µM unless noted 92% | HT29 colon; 10 µM unless noted 104% | SNB-75 CNS; 10 µM unless noted 108% | SNB-19 CNS; 10 µM unless noted 103% | U251 CNS; 10 µM unless noted 111% | PC-3 prostate; 10 µM unless noted 92.4% | SK-MEL-5 melanoma; 10 µM unless noted 97.2% | UACC-62 melanoma; 10 µM unless noted 91.2% | LOX IMVI melanoma; 10 µM unless noted 88.1% | SK-MEL-28 melanoma; 10 µM unless noted 112%

COC(=O)c1cc(C(C)=O)n2c3ccccc3c3ccccc3c12
active: SNB-75 CNS; 10 µM unless noted -12.2%
inactive: HCT-15 colon; 10 µM unless noted 71.3% | HT29 colon; 10 µM unless noted 92.6% | SNB-19 CNS; 10 µM unless noted 42.9% | U251 CNS; 10 µM unless noted 80.6% | PC-3 prostate; 10 µM unless noted 56.5% | SK-MEL-5 melanoma; 10 µM unless noted 21.9% | UACC-62 melanoma; 10 µM unless noted 67% | LOX IMVI melanoma; 10 µM unless noted 64.7% | SK-MEL-28 melanoma; 10 µM unless noted 92.4%

O=C(CSc1nc2sc3c(c2c(=O)n1-c1ccc(Cl)cc1)CCCC3)NNC(=O)c1ccc(Br)cc1
inactive: HCT-15 colon; 10 µM unless noted 73.9% | HT29 colon; 10 µM unless noted 100% | SNB-75 CNS; 10 µM unless noted 82.7% | SNB-19 CNS; 10 µM unless noted 24.8% | U251 CNS; 10 µM unless noted 26.6% | PC-3 prostate; 10 µM unless noted 71.8% | SK-MEL-5 melanoma; 10 µM unless noted 74.2% | UACC-62 melanoma; 10 µM unless noted 36.6% | LOX IMVI melanoma; 10 µM unless noted 52.1% | SK-MEL-28 melanoma; 10 µM unless noted 78.8%

CC/C(=C(\c1ccc(O)cc1)c1ccc(OCCNC)cc1)c1ccccc1
inactive: HCT-15 colon; 1 µM 107% | HCT-15 colon; 10 µM 69.8% | HT29 colon; 1 µM 98.7% | HT29 colon; 10 µM 55.6% | SNB-75 CNS; 1 µM 110% | SNB-75 CNS; 10 µM 62.7% | SNB-19 CNS; 1 µM 94.6% | SNB-19 CNS; 10 µM 98.6% | U251 CNS; 1 µM 98.6% | U251 CNS; 10 µM 57.4% | PC-3 prostate; 1 µM 101% | PC-3 prostate; 10 µM 83% | SK-MEL-5 melanoma; 1 µM 97.1% | SK-MEL-5 melanoma; 10 µM 89.2% | UACC-62 melanoma; 1 µM 91.6% | UACC-62 melanoma; 10 µM 101% | LOX IMVI melanoma; 1 µM 86.9% | LOX IMVI melanoma; 10 µM 83.1% | SK-MEL-28 melanoma; 1 µM 98.5% | SK-MEL-28 melanoma; 10 µM 93.3%

CC/C(=C(\c1ccc(O)cc1)c1ccc(OCCN(C)C(=O)COCCNC(=O)Cc2ccc3c(c2)CN([C@@H]2CCC(=O)NC2=O)C3=O)cc1)c1ccccc1
active: SNB-75 CNS; 10 µM 4.63%
inactive: HCT-15 colon; 1 µM 110% | HCT-15 colon; 10 µM 99.5% | HT29 colon; 1 µM 110% | HT29 colon; 10 µM 80.1% | SNB-75 CNS; 1 µM 44.9% | SNB-19 CNS; 1 µM 64.8% | SNB-19 CNS; 10 µM 49.8% | U251 CNS; 1 µM 97.4% | U251 CNS; 10 µM 80% | PC-3 prostate; 1 µM 26.7% | PC-3 prostate; 10 µM 18.7% | SK-MEL-5 melanoma; 1 µM 83.7% | SK-MEL-5 melanoma; 10 µM 31.8% | UACC-62 melanoma; 1 µM 93.4% | UACC-62 melanoma; 10 µM 77.8% | LOX IMVI melanoma; 1 µM 101% | LOX IMVI melanoma; 10 µM 90.4% | SK-MEL-28 melanoma; 1 µM 90.4% | SK-MEL-28 melanoma; 10 µM 57%
